This is a sample that favours compounds with a hit; in the whole collection about 5.2% have one here.
PLK1 PBD block: qHTS for Inhibitors of PLK1-PDB (polo-like kinase 1 - polo-box domain): Primary Screen | Serine/threonine-protein kinase PLK1 (Homo sapiens), P53350 | Plk1 PBD binding of FITC phosphopeptide, fluorescence polarization | Potency, µM, actives largely listed as inhibitors | actives 2.8% (n = 360,000); further: series mostly up to about 57 µM; nearly all actives have a fitted effect of over 65% in size
VDR inhibitor: Inhibitors of the vitamin D receptor (VDR): qHTS; VDR-SRC2-3 peptide fluorescence polarization, 2 h; actives 0.93% (n = 400,000); Vitamin D3 receptor (Homo sapiens), P11473; Potency, µM, usual class: inhibitors
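Inhibition of the VDR/SRC2-3 peptide interaction is quantified by fluorescence polarization. Compounds (23 nl, pintool) incubate with the reagents for 2 hours at ambient room temperature.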
mIDH1 inhibitor: qHTS for Inhibitors of mutant isocitrate dehydrogenase 1 (IDH1): qHTS. Isocitrate dehydrogenase [NADP] cytoplasmic (Homo sapiens), O75874. IDH1-R132H enzyme, NADPH consumption, diaphorase/resazurin fluorescence. Potency, µM (doses to about 76.6 µM), usual class: inhibitors. actives 0.093% (n = 390,000). AID 602179, 2012; further: nearly all actives have a fitted effect of over 65% in size
Target sequence (O75874 whole entry R132H, stated change not applied): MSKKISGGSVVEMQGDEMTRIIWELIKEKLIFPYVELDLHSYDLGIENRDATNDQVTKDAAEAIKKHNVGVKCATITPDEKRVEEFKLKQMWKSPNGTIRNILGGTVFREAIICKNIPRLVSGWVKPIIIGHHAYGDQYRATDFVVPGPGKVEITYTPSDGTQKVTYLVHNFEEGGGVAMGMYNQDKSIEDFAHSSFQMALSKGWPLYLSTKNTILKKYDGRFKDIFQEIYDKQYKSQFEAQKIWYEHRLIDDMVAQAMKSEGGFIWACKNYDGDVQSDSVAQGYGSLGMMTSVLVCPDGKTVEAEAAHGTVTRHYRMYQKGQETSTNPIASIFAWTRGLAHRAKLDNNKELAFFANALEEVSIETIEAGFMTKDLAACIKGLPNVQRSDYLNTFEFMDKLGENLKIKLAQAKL
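IDH1-R132H (0.5 ug/mL) preincubated 30 min with compound, then NADPH (0.016 mM) and alpha-KG (2 mM) added; 80 min at RT, pH 7.5. Remaining NADPH coupled via diaphorase/resazurin to fluorescence (540/590 nm); concentration-response curves normalized to no-enzyme control.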
Sfp PPTase inh: qHTS Assay for Inhibitors of Bacillus subtilis Sfp phosphopantetheinyl transferase (PPTase) | Biochemical Sfp PPTase activity, qHTS | 4'-phosphopantetheinyl transferase ffp (Bacillus subtilis), Q9F4F7 | actives 3.5% (n = 310,000) | AID 1490, 2009 | Potency, µM, hits mostly inhibitors;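 further: the enzyme is Sfp with the accession as filed and its product quenches rhodamine fluorescence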
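Fluorescence-quenching assay: 15 nM Sfp-PPTase preincubated 15 min at room temperature with compound, then 5 uM rhodamine-CoA and 12.5 uM BHQ-2-labelled YbbR peptide added. Fluorescence (ex 525/em 598 nm) read at start and after 30 min; difference gives rate.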
rTrxR1 inhibitor: qHTS Assay for Inhibitors of Mammalian Selenoprotein Thioredoxin Reductase 1 (TrxR1): qHTS | Potency, µM (titrated, usually from 114 µM), actives largely listed as inhibitors | actives 1% (n = 390,000) | recombinant rTrxR1, NADPH fluorescence consumption, selenite substrate | Thioredoxin reductase 1, cytoplasmic (Rattus norvegicus), O89049; further: nearly all actives have a fitted effect of over 65% in size
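Rat TrxR1 (90 nM in the dispensed reagent) was pre-reduced with 400 uM NADPH for 5 min at room temperature, then incubated with compound for 15 min. After 400 uM selenite was added, NADPH fluorescence (Ex 340/Em 450 nm) was followed for 8 min.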
TrxR1 substrate: qHTS Assay for Substrates of Mammalian Selenoprotein Thioredoxin Reductase 1 (TrxR1): qHTS; Thioredoxin reductase 1, cytoplasmic (Rattus norvegicus), O89049; purified TrxR1 substrate turnover, NADPH consumption readout; Potency, µM (highest dose often 114 µM); actives 0.01% (n = 390,000); further: nearly all actives have a fitted effect of over 50% in size
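Rat TrxR1, dispensed at 90 nM, was prereduced with 400 uM NADPH (final) for 5 min at ~22 deg C, then incubated with compound 15 min before 400 uM selenite. A first-read NADPH fluorescence drop versus no-compound background flagged substrates.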
Hits are given with their value; - = inactive; ? = inconclusive; . = no result shown; ! = not confirmed by another sample; [ ] = dose if it differs, or a comment. The call rests on the fitted dose curve; in most records, active means well fitted curve in the direction sought with a large enough effect; inconclusive means small, poorly fitted or top-dose-only effect, or another doubt; inactive means no such curve, though single readings can be large; an effect the other way counts as inactive or inconclusive.

SMILES	PLK1 PBD block	VDR inhibitor	mIDH1 inhibitor	Sfp PPTase inh	rTrxR1 inhibitor	TrxR1 substrate
Cc1ccc(Cl)c2c1=NC(=O)C=2c1[nH]c(=S)[nH]c1O	-	?	-	39.8µM	?	-
CN=C1S/C(=C\c2ccc(SC)cc2)C(=O)N1C	-	-	-	-	-	-
CCN1/C(=C\C=C2\C(=O)N(C)C(=S)N2C)Sc2ccccc21	-	-	-	40µM	-	-
CCc1cccc(CC)c1NC(=O)/C(C#N)=C/c1ccccc1C(F)(F)F	-	50.1µM	-	-	-	-
CCn1ccnc1CN(C)C(=O)C1CCC(=O)N(Cc2cccc(C(F)(F)F)c2)C1 (stereo not drawn)	-	-	-	-	-	-
O=c1cc(-c2ccccc2)oc2cc(O)cc(O)c12	-	-	-	-	-	-
O=[N+]([O-])c1cc(C(F)(F)F)ccc1NCC1CCCO1 (stereo not drawn)	5.97µM	79.4µM	-	-	-	-
S=c1ccss1	.	20µM	.	?	.	.
CN1CCN(c2ncc3nc(CCc4ccccc4)c(=O)n(Cc4cccs4)c3n2)CC1	.	?	.	28.2µM	.	.
O=C1c2c([N+](=O)[O-])cc([N+](=O)[O-])cc2S(=O)N1Cc1ccccc1 (stereo not drawn)	37.7µM	?	-	50.1µM	-	-
COc1ccc2c(c1)c1ncn(Cc3ccc(F)cc3)c(=O)c1n2C	-	-	-	-	-	-
O=S(=O)(Nc1nnc(C2CC2)s1)c1ccccc1	?	-	-	-	-	-
O=C(/C=C/c1ccco1)NCC1OCCc2ccccc21 (stereo not drawn)	?	-	-	22µM	?	-[11.4 µM]
CCSC1=C(C#N)C(c2ccccc2OC)CC(=O)N1 (stereo not drawn)	-	-	-	-	-	-
CCCCCCCCNCCS(=O)(=O)NN1CCOCC1	7.5µM	-	-	.	-	-
Cc1ccc(N/N=C(\C#N)C(N)=S)c(C)c1	18.9µM	50.1µM	-	?	-	-
CC(=O)c1ccc(N2CCN(S(=O)(=O)c3ccc4c(c3)NC(=O)CC(=O)N4)CC2)cc1	27µM	?	-	-	-	-
COc1ccc(O)c(C(c2c(C)[nH][nH]c2=O)c2c(C)[nH][nH]c2=O)c1	7.5µM	-	-	-	-	-
COc1ccc(NC(=O)CCN2C(=O)[C@@H]3[C@H](C2=O)[C@H]2C=C[C@@H]3C2)cc1	27µM	-	-	-	-	-
Cc1nc(CNC(=O)CC2C(=O)NCCN2Cc2ccoc2)nc2c1CCCC2 (stereo not drawn)	-	-	-	-	50µM	-
O=C(C[N+]12CN3CN(CN(C3)C1)C2)c1ccc(Cl)cc1	.	.	.	.	-	-[0.0914 µM]
Cc1cc(C)cc(NC(=O)Cn2nnc(C(=O)NCc3ccc(F)cc3)c2N)c1	2.99µM	20µM	-	-	-	-
NC(C(=O)O)[C@H](O)C(=O)O (stereo partly drawn)	.	-	.	56µM	.	.
O=C(C1CC(=O)N(c2ccccc2)C1)N1CCCCCC1 (stereo not drawn)	-	-	-	-	-	-
O=C(Nc1cccc(NC(=O)c2ccc(-c3ccc(Br)cc3)o2)c1)c1ccco1	-	-	-	-	79.4µM	-
SMILES	PLK1 PBD block	VDR inhibitor	mIDH1 inhibitor	Sfp PPTase inh	rTrxR1 inhibitor	TrxR1 substrate
O=C(Nc1cc(Cl)cc(Cl)c1)c1cc(S(=O)(=O)NC2CCCC2)ccc1F	.	-	-	.	-	-
CCCC(=O)c1cc(F)c(N2CCOCC2)cc1C	24µM	-	-	-	-	-
COc1cc(O)c(CC=C(C)C)c(O)c1C(=O)CCc1ccc(O)cc1	-	-	-	-	-	-
C(=N\Nc1ccc2ccccc2n1)/c1ccc2c(c1)OCCO2	-	-	-	-	-	-
O=C1/C(=C/C=C/c2ccco2)SC(=S)N1c1ccc(O)cc1	?	-	-	20µM	35.5µM	-
O=[N+]([O-])c1cc(Cl)c2cccnc2c1O	-	-	-	-	-	-
Cn1cccc1C(=O)OCC(=O)Nc1ccc2c(c1)OCO2	-	-	-	-	-	-
CCCCc1nc2c(c3c1C[C@H](C)OC3)CN(S(=O)(=O)c1ccc(C#N)cc1)CC2	.	.	.	-	.	.
CN(C)NC(=S)NC1(C)CCS(=O)(=O)C1 (stereo not drawn)	-	-	-	89µM	-	-
CC(=O)c1cc(NC(=O)c2ccc(C)cc2)c(=O)oc1C	11µM	?	-	?	-	-[11.4 µM]
CCn1c(-c2cccnc2)n[nH]c1=S	-	-	-	89µM	-	-
CCN(c1ccc(Cl)cc1)S(=O)(=O)c1nnc(NC(=O)C2CCCCC2)s1	.	-	-	.	-	-
S=C(NCc1ccco1)N1CCN(C/C=C/c2ccccc2)CC1	-	-	-	79µM	-	-
CCCCCCCCCOC(=O)CNc1nc(C#N)nc(NCC(=O)OCCCCCCCCC)n1	.	-	.	.	-	-
Cc1ccc(C(=O)C2=C(O)C(=O)N(c3ncccn3)C2c2ccc(F)cc2)o1 (stereo not drawn)	-	-	-	-	-[11.4 µM]	-[11.4 µM]
CCCC[n+]1ccn(-c2nc3ccccc3nc2[N-]S(=O)(=O)c2ccc(Br)cc2)c1	-	-	-	-	-[11.4 µM]	-[11.4 µM]
C=CCn1nc([N+](=O)[O-])nc1Sc1cccc2cccnc12	7.5µM	?	-	-	-	-
O=c1c(-c2ccc3c(c2)OCCO3)coc2cc(O)cc(O)c12	-	-	-	20µM	-	-
CCN(CC)S(=O)(=O)c1ccc(OCCNS(C)(=O)=O)cc1	3µM	28µM	-	-	-	-
O=C(/C=C/c1ccco1)Nc1cccnc1Cl	-	-	-	50µM	16µM	-
Cn1c2c(c(=O)n(C)c1=O)C(c1cccc(O)c1)CC(=O)N2 (stereo not drawn)	.	-	-	.	-	-
CCOC(=O)CSC1=C(C#N)C(c2sccc2C)C(C(C)=O)=C(C)N1 (stereo not drawn)	26.7µM	-	-	?	-	-
CCOC(=O)C1=C(O)/C(=C/c2ccccn2)SC1=Nc1ccc(Cl)cc1	-	-	-	32µM	-	-
COc1ccc(NC(=O)CSc2ccc3c(c2)OCCO3)cc1	?	-	-	.	-	-
O=C(CCc1nc2cccnc2n1-c1ccccc1)Nc1ccc(Cl)c(Cl)c1	.	-	-	.	-	-
COc1cc2c(cc1OC)C(COc1cc(C)cc(C)c1)N(C(=O)C(C)(C)C)CC2 (stereo not drawn)	.	-	-	.	-	-
c1ccc(Sc2ccccn2)cc1	-	-	-	.	-	-
O=C1/C(=C\c2ccc(O)cc2)SC(=S)N1c1cccnc1	-	-	-	-	-	-

Source: PubChem (National Center for Advancing Translational Sciences (NCATS))
